Activity calls are given as the source filed them. How the source made its calls: active means hit-call score of the fitted dose curve at least 0.9, where 1 is the maximum; inactive means score below 0.9.
How the values were obtained:
Settings in all cases: mRNA level, 48 h; actives raise or lower the signal
CYP2C8 (gene 1558) = assay: LTEA_HepaRG_CYP2C8: Life Technologies and Expression Analysis (LTEA) Assay for CYP2C8 using HepaRG (AID 2283483)
Summary of the method: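 Differentiated HepaRG cells in serum-free induction medium exposed 48 h in duplicate to 8 half-log concentrations from 100 uM in 0.5% DMSO. CYP2C8 mRNA by qRT-PCR normalized to ACTB, GAPDH, POLR2A; bidirectional fit versus DMSO.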

CYP2C9 (gene 1559) = assay: LTEA_HepaRG_CYP2C9: Life Technologies and Expression Analysis (LTEA) Assay for CYP2C9 using HepaRG (AID 2283484)
Summary of the method: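 Differentiated human HepaRG cells in serum-free induction medium were exposed 48 h to chemicals in 8-point half-log series from 100 uM (0.5% DMSO), in duplicate. CYP2C9 mRNA was measured by qRT-PCR, normalized to ACTB/GAPDH/POLR2A, with bidirectional fitting versus DMSO.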

CYP2E1 (gene 1571) = assay: LTEA_HepaRG_CYP2E1: Life Technologies and Expression Analysis (LTEA) Assay for CYP2E1 using HepaRG (AID 2283485)
Summary of the method: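 HepaRG cells in serum-free induction medium exposed 48 h to test chemicals, 8 half-log concentrations up to 100 uM in 0.5% DMSO, duplicate. CYP2E1 mRNA by qRT-PCR, normalized to ACTB, GAPDH, POLR2A; bidirectional fit versus DMSO.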

CYP4A11 (gene 1579) = assay: LTEA_HepaRG_CYP4A11: Life Technologies and Expression Analysis (LTEA) Assay for CYP4A11 using HepaRG (AID 2283486)
Summary of the method: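 HepaRG, 48 h chem exposure, 8 conc (100 uM top, half-log), 0.5% DMSO vehicle; qRT-PCR readout, housekeeping-gene normalized; bidirectional curve fit vs DMSO baseline.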

[1] = read-out: Cytochrome P450 3A4 (Homo sapiens) (UniProt P08684); assay: LTEA_HepaRG_CYP3A4: Life Technologies and Expression Analysis (LTEA) Assay for CYP3A4 using HepaRG (AID 2283487)
Summary of the method: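 Differentiated HepaRG cells, plated 48 h, then dosed 48 h in serum-free induction medium with 0.5% DMSO, 8 half-log concentrations up to 100 uM, duplicate. CYP3A4 mRNA by qRT-PCR, normalized to ACTB/GAPDH/POLR2A; bidirectional fit versus DMSO.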

[2] = read-out: DNA damage-inducible transcript 3 (DDIT3), DDIT3 (gene 1649); assay: LTEA_HepaRG_DDIT3: Life Technologies and Expression Analysis (LTEA) Assay for DNA damage-inducible transcript 3 (DDIT3) using HepaRG (AID 2283488)
Summary of the method: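 Differentiated human HepaRG cells in serum-free induction medium were exposed in duplicate for 48 h to 8 concentrations (top 100 uM, half-log steps, 0.5% DMSO). DDIT3 mRNA measured by TaqMan qRT-PCR, normalized to ACTB/GAPDH/POLR2A; bidirectional fit versus DMSO.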

[3] = read-out: Pro-epidermal growth factor (Homo sapiens) (UniProt P01133); assay: LTEA_HepaRG_EGF: Life Technologies and Expression Analysis (LTEA) Assay for Epidermal growth factor (EGF) using HepaRG (AID 2283489)
Summary of the method: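 HepaRG, 48 h dosing, 100 uM top, half-log x8, 0.5% DMSO. Readout: TaqMan qRT-PCR (Fluidigm array), housekeeping-normalized. Gain or loss of signal fit vs DMSO.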

[4] = read-out: Early growth response protein 1 (EGR1) transcription factor, EGR1 (gene 1958); assay: LTEA_HepaRG_EGR1: Life Technologies and Expression Analysis (LTEA) Assay for Early growth response protein 1 (EGR1) transcription factor using HepaRG (AID 2283490)
Summary of the method: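 Differentiated HepaRG cells in serum-free induction medium exposed 48 hours, duplicate, to 8 half-log concentrations up to 100 uM in 0.5% DMSO. EGR1 mRNA measured by TaqMan qRT-PCR, normalized to ACTB, GAPDH, POLR2A; bidirectional fit versus DMSO.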

[5] = read-out: Ezrin (EZR), EZR (gene 7430); assay: LTEA_HepaRG_EZR: Life Technologies and Expression Analysis (LTEA) Assay for Ezrin (EZR) using HepaRG (AID 2283491)
Summary of the method: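 EZR transcript levels came from Fluidigm qRT-PCR and were normalized to three housekeeping genes after 48 h chemical exposure of HepaRG cells. Dosing used an 8-point half-log series with a 100 uM top concentration in 0.5% DMSO, tested in duplicate; both directions were fitted versus vehicle.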

[6] = read-out: Cytochrome P450 3A7 (Homo sapiens) (UniProt P24462); assay: LTEA_HepaRG_CYP3A7: Life Technologies and Expression Analysis (LTEA) Assay for CYP3A7 using HepaRG (AID 2283492)
Summary of the method: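 Human HepaRG liver cells, 48 h post-plating, switched to serum-free induction medium and exposed in duplicate for 48 h. Dosing: 100 uM top, half-log dilutions, 8 points, 0.5% DMSO vehicle. Read-out: CYP3A7 mRNA, gain or loss fitted against DMSO baseline.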

[7] = read-out: Fatty Acid-Binding Protein 1 (FABP1), FABP1 (gene 2168); assay: LTEA_HepaRG_FABP1: Life Technologies and Expression Analysis (LTEA) Assay for Fatty Acid-Binding Protein 1 (FABP1) using HepaRG (AID 2283494)
Summary of the method: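 Differentiated human HepaRG cells exposed 48 h in serum-free induction medium to eight half-log concentrations up to 100 uM (0.5% DMSO), duplicate. FABP1 mRNA by qRT-PCR, normalised to ACTB, GAPDH, POLR2A; bidirectional fitting against DMSO.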

[8] = read-out: Cytochrome P450 7A1 (Homo sapiens) (UniProt P22680); assay: LTEA_HepaRG_CYP7A1: Life Technologies and Expression Analysis (LTEA) Assay for Cytochrome P450 7A1 (CYP7A1) using HepaRG (AID 2283496)
Summary of the method: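 Gene expression endpoint in human HepaRG liver cells treated for 48 h with test chemicals (up to 100 uM, 0.5% DMSO). Values come from bidirectional concentration-response fitting versus DMSO.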

[9] = read-out: Glutathione S-Transferase (GSTA2), GSTA2 (gene 2939); assay: LTEA_HepaRG_GSTA2: Life Technologies and Expression Analysis (LTEA) Assay for Glutathione S-Transferase (GSTA2) using HepaRG (AID 2283497)
Summary of the method: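 Differentiated human HepaRG cells were exposed in duplicate for 48 h in serum-free induction medium, 8 points from 100 uM top in half-log steps, 0.5% DMSO. GSTA2 mRNA was measured by TaqMan qRT-PCR, normalized to ACTB, GAPDH and POLR2A; bidirectional fit versus DMSO.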

[10] = read-out: growth arrest and DNA damage 45 (GADD45G), GADD45G (gene 10912); assay: LTEA_HepaRG_GADD45G: Life Technologies and Expression Analysis (LTEA) Assay for growth arrest and DNA damage 45 (GADD45G) using HepaRG (AID 2283499)
Summary of the method: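 Gain or loss of GADD45G mRNA, quantified by TaqMan qRT-PCR against three housekeeping genes, is fitted in both directions relative to 0.5% DMSO. Human HepaRG cultures receive test chemical for 48 h at up to 100 uM.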

[11] = read-out: Glutamate-cysteine ligase regulatory (GCLM), GCLM (gene 2730); assay: LTEA_HepaRG_GCLM: Life Technologies and Expression Analysis (LTEA) Assay for Glutamate-cysteine ligase regulatory (GCLM) using HepaRG (AID 2283500)
Summary of the method: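 Differentiated human HepaRG cells exposed 48 h in serum-free induction medium to 8-point half-log concentrations (top 100 uM, 0.5% DMSO), in duplicate. GCLM mRNA quantified by qRT-PCR, normalized to ACTB, GAPDH, POLR2A; bidirectional fitting versus DMSO.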

[12] = read-out: Heat shock 70 kDa protein 1 (HSPA1A), gene 3303; assay: LTEA_HepaRG_HSPA1A: Life Technologies and Expression Analysis (LTEA) Assay for Heat shock 70 kDa protein 1 (HSPA1A) using HepaRG (AID 2283502)
Summary of the method: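 Differentiated human HepaRG cells in serum-free induction medium were exposed in duplicate for 48 h to eight concentrations (top 100 uM, half-log steps, 0.5% DMSO). HSPA1A mRNA was quantified by qRT-PCR, normalized to ACTB, GAPDH and POLR2A, and fitted bidirectionally against DMSO.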

CYP3A5 (gene 1577) = assay: LTEA_HepaRG_CYP3A5: Life Technologies and Expression Analysis (LTEA) Assay for CYP3A5 using HepaRG (AID 2283493)
Summary of the method: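 Differentiated HepaRG cells in serum-free induction medium were dosed 48 h with test chemicals (8-point half-log series, top 100 uM, 0.5% DMSO, duplicate). CYP3A5 mRNA measured by qRT-PCR, normalized to ACTB, GAPDH, POLR2A; bidirectional fit versus DMSO.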

[13] = read-out: Cytochrome P450 4A22 (Homo sapiens) (UniProt Q5TCH4); assay: LTEA_HepaRG_CYP4A22: Life Technologies and Expression Analysis (LTEA) Assay for Cytochrome P450 4A22 (CYP4A22) using HepaRG (AID 2283495)
Summary of the method: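 Readout is CYP4A22 transcript induction or loss, quantified by qRT-PCR and normalized to ACTB, GAPDH and POLR2A. Human HepaRG cells receive test chemicals for 48 h at eight half-log concentrations from 100 uM in 0.5% DMSO.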

[14] = read-out: Glutamate-cysteine ligase catalytic (GCLC), GCLC (gene 2729); assay: LTEA_HepaRG_GCLC: Life Technologies and Expression Analysis (LTEA) Assay for Glutamate-cysteine ligase catalytic (GCLC) using HepaRG (AID 2283498)
Summary of the method: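 Differentiated HepaRG cells exposed 48 h in serum-free induction medium, eight-point half-log series topping at 100 uM in 0.5% DMSO, duplicates. GCLC mRNA by qRT-PCR normalized to ACTB, GAPDH and POLR2A, fitted bidirectionally versus DMSO.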

[15] = read-out: Glutathione S-transferase M3 (GSTM3), GSTM3 (gene 2947); assay: LTEA_HepaRG_GSTM3: Life Technologies and Expression Analysis (LTEA) Assay for Glutathione S-transferase M3 (GSTM3) using HepaRG (AID 2283501)
Summary of the method: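 HepaRG, plated 48 h, then serum-free induction medium; test chemical 48 h, duplicate; 100 uM top, half-log x8, 0.5% DMSO. Read-out: GSTM3 mRNA (TaqMan qRT-PCR, Fluidigm array). Bidirectional fit vs DMSO.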

Measured: AC50

Chain of Cytochrome P450 3A4 (Homo sapiens) (P08684 whole entry, looked up): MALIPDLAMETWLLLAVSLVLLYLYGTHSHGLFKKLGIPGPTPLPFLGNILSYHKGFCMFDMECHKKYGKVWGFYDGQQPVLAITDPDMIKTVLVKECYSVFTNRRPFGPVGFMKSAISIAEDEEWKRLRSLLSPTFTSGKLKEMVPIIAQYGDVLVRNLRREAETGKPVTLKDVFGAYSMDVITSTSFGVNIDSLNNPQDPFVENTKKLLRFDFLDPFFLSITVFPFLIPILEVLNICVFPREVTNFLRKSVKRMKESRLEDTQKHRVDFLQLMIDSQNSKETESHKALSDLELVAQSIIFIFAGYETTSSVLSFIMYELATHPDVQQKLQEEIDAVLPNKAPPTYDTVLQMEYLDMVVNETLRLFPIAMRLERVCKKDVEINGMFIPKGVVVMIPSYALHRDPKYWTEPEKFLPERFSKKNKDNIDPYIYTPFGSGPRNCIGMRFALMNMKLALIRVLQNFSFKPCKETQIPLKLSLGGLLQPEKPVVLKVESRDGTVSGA
Chain of Cytochrome P450 3A7 (Homo sapiens) (P24462 whole entry, looked up): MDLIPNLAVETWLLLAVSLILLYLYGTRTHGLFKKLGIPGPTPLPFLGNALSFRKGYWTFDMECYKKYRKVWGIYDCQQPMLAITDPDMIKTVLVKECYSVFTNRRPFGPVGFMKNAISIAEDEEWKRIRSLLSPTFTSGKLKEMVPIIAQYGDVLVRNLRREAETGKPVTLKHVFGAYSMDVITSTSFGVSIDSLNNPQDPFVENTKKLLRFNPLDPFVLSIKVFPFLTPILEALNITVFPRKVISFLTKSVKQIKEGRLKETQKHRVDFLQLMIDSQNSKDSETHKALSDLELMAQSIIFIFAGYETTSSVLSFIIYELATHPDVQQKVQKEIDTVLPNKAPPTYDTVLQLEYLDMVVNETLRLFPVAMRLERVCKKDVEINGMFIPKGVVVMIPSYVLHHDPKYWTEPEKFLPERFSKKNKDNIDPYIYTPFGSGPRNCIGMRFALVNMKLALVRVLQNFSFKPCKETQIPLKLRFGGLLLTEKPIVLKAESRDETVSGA

Nc1nc(N)nc(NC2CC2)n1
not listed: CYP3A5 (gene 1577) | [13] | [14] | [15]
inactive: all other assays above

CN(C)NC(=O)CCC(=O)O
not listed: CYP3A5 (gene 1577) | [13] | [14] | [15]
inactive: all other assays above

FC(F)C(F)(F)OCC(Cn1cncn1)c1ccc(Cl)cc1Cl (stereo not drawn)
inactive: [3] | [14]
active: CYP2C8 (gene 1558) 24.6 µM | CYP2C9 (gene 1559) 38.1 µM | CYP2E1 (gene 1571) 16.1 µM | CYP4A11 (gene 1579) 28.8 µM | [1] 35.2 µM | [2] 28.7 µM | [4] 11.1 µM | [6] 49.8 µM | CYP3A5 (gene 1577) 83 µM | [7] 34.8 µM | [13] 16.6 µM | [8] 44.6 µM | [9] 38.7 µM | [10] 11.1 µM | [11] 13 µM | [12] 83.4 µM

CCc1cccc(C)c1N(C(=O)CCl)C(C)COC (stereo not drawn)
active: CYP2E1 (gene 1571) 50 µM | [1] 11.3 µM | [7] 37.9 µM | [9] 18 µM
not listed: CYP2C8 (gene 1558) | CYP3A5 (gene 1577) | [14]
inactive: all other assays above

CC(C)N(C(=O)SCC(Cl)=C(Cl)Cl)C(C)C
not listed: CYP2E1 (gene 1571) | CYP3A5 (gene 1577) | [13]
inactive: all other assays above

CCOP(=O)(SC(C)CC)N1CCSC1=O (stereo not drawn)
active: CYP2E1 (gene 1571) 19.1 µM | CYP4A11 (gene 1579) 17 µM | [1] 16.1 µM | [7] 16.1 µM | [8] 32.3 µM
not listed: CYP3A5 (gene 1577) | [13] | [15]
inactive: all other assays above

CCC(CC)Nc1c([N+](=O)[O-])cc(C)c(C)c1[N+](=O)[O-]
active: CYP2E1 (gene 1571) 64.7 µM | [1] 25.4 µM | [3] 50 µM | [6] 16.7 µM | [7] 50 µM
not listed: CYP3A5 (gene 1577) | [13] | [14] | [15]
inactive: all other assays above

CCC(=O)Nc1ccc(Cl)c(Cl)c1
active: CYP2E1 (gene 1571) 50 µM | CYP4A11 (gene 1579) 50 µM | [7] 9.92 µM | [9] 72.5 µM | [11] 50 µM
not listed: CYP3A5 (gene 1577) | [14] | [15]
inactive: all other assays above

CCOP(=S)(OCC)OC(Cl)C(Cl)(Cl)Cl (stereo not drawn)
active: [1] 50 µM
not listed: CYP3A5 (gene 1577) | [13] | [14] | [15]
inactive: all other assays above

CCCSP(=O)(OCC)SCCC
active: CYP2C8 (gene 1558) 5.47 µM | CYP2E1 (gene 1571) 25.8 µM | [7] 15.5 µM | [8] 22.1 µM
not listed: [1]
inactive: all other assays above

CC(=NC#N)N(C)Cc1ccc(Cl)nc1
active: CYP2C8 (gene 1558) 50 µM | [1] 50 µM | [6] 50 µM
not listed: CYP3A5 (gene 1577) | [13] | [15]
inactive: all other assays above

CC1(C(=O)Nc2ccc(O)c(Cl)c2Cl)CCCCC1
active: [1] 21.4 µM
not listed: CYP3A5 (gene 1577) | [13] | [14]
inactive: all other assays above

CC1=NNC(=O)N(/N=C/c2cccnc2)C1
not listed: CYP3A5 (gene 1577) | [13]
inactive: all other assays above

C#CC(C)(C)NC(=O)c1cc(Cl)cc(Cl)c1
active: CYP2E1 (gene 1571) 26.1 µM | [1] 5.13 µM | [6] 4.98 µM | [13] 40.9 µM
not listed: CYP3A5 (gene 1577) | [14] | [15]
inactive: all other assays above
